ASM inhibitor = inhibitors of human secretory acid sphingomyelinase; P17405; placental ASM, HMU-PC fluorogenic substrate, 60 min; hit rate 0.006% among 340,000; Potency, µM (doses to about 57.5 µM), for inactives: top-dose activity change, negative = inhibition, usual class: inhibitors; note: potency is the fitted concentration of half-maximal effect
Target sequence (P17405 47-631 limits assumed): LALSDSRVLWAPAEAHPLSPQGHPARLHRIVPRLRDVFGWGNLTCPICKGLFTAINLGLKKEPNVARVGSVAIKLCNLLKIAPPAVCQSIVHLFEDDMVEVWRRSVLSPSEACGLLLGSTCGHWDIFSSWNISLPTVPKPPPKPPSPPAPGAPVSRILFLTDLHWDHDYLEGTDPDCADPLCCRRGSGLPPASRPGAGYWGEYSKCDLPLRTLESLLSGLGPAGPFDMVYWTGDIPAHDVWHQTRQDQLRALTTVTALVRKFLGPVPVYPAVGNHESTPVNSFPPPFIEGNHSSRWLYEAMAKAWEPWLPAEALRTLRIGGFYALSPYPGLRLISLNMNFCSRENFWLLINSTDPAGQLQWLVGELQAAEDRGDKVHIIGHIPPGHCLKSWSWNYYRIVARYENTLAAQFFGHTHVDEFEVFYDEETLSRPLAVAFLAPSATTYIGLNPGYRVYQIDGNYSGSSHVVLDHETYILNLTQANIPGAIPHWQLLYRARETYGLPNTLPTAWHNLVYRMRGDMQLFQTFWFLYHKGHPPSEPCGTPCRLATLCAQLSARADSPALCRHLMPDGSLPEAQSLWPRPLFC
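qHTS format. ASM enzyme prepared from human placenta hydrolyses the fluorogenic substrate HMU-PC0 (9 uM final) over 60 min at 37 °C after a 10 min compound preincubation.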
DT40 TDP1 CPT = DT40-hTDP1 cell growth loss with CPT | chicken DT40 Tdp1-/-;hTDP1 cells + 20 nM CPT, ATP luminescence, 48 h | Potency, µM (top dose mostly 46.2 µM), for inactives: at the highest dose activity change, negative = growth inhibition, usual class: inhibitors | hit rate 12% among 420,000; note: potency is the fitted concentration of half-maximal effect; % is set by controls: 0 for no effect and ±100 for the full control effect; nearly all actives have a fitted effect of over 55% in size
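Chicken DT40 Tdp1-/- cells complemented with human TDP1, 400 cells/well, exposed to compounds plus 20 nM camptothecin for at least 48 h at 37 C; viability read as ATP content by CellTiter-Glo luminescence.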
IL1B secr inh = blocks inflammasome-driven IL-1 beta release. THP-1 LPS/ATP IL-1B secretion, AlphaLISA, 16 h; hits give low values. activity change, % at 57.5 µM. hit rate 4.7% among 360,000. AID 743279; in the data active = activity change below about -50%; inconclusive = mostly about -30% to -49%; note: % is set by controls: 0 for no effect and ±100 for the full control effect
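Secreted IL-1B measured by AlphaLISA bead assay after 16 h compound exposure of THP-1 cells; compounds (final up to 57.5 uM) added 1 h before LPS (250 ng/mL) and ATP (1.25 mM) stimulation; lower signal means less secretion.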
TGFb inhibitor = blocks TGF-b signaling | HepG2 CAGA-GFP TGF-b/SMAD3 reporter, GFP fluorescence, 18 h; TGF-beta stimulated, 500 pg/mL final | Potency, µM (doses to about 46.1 µM), without a hit: at the top dose activity, negative = inhibition, actives largely listed as inhibitors | hit rate 1.2% among 410,000 | AID 588855; note: potency is the fitted concentration of half-maximal effect; % is set by controls: 0 for no effect and ±100 for the full control effect; nearly all actives have a fitted effect of over 65% in size
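Using HEPG2 CAGA-GFP reporter cells at 1000 cells/well, we pinned test compounds, stimulated with recombinant TGF-beta (500 pg/mL final) and measured total well GFP after 18 h.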
TDP1 cell noCPT = qHTS for Inhibitors of human tyrosyl-DNA phosphodiesterase 1 (TDP1): qHTS in cells in absence of CPT | DT40 Tdp1-/- hTDP1 cells, no CPT, ATP luminescence, 48 h | Potency, µM (doses to about 46.2 µM), for inactives: at the highest dose activity change, negative = growth inhibition, actives largely listed as inhibitors | hit rate 15% among 420,000 | AID 686978, 2013; note: potency is the fitted concentration of half-maximal effect; % is set by controls: 0 for no effect and ±100 for the full control effect; nearly all actives have a fitted effect of over 55% in size
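Compound effects on proliferation are scored in DT40 Tdp1-/-;hTDP1 cells in the absence of CPT. ATP levels (CellTiter-Glo luminescence) are recorded after a ≥48 hr, 37 °C incubation.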
HepG2 tox = kills HepG2 cells in TGF-b inhibitor counter-screen; AID 588856; Potency, µM (titrated, usually from 46.1 µM), inactives show at the highest dose activity change, negative = cytotoxicity, most hits filed as cytotoxic; hit rate 0.76% among 410,000; HepG2 CAGA-GFP viability, ATP luminescence, 18 h; note: potency is the fitted concentration of half-maximal effect
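CellTiter-Glo luminescence gave cytotoxicity after 18 hours at 37 degrees C. The cells were HepG2 CAGA-GFP in 1% FBS DMEM, stimulated with 500 pg/mL TGF-beta after compound addition. %Activity was normalised to no-cell wells (complete cell-killing) and DMSO (no toxicity), and curves were fitted and classified.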
Starred values were filed as active, the others as inactive; i = inactive; ? = inconclusive; . = no result shown; ! = a repeat was not active; [ ] = remark or other dose. An excerpt weighted towards active compounds, which were near 19% of everything screened. Unless noted, calls come from the whole dose curve; as a rule, active = well fitted curve in the direction sought with a large enough effect; inconclusive = small, poorly fitted or top-dose-only effect, or another doubt; inactive = no such curve, though single readings can be large; an effect the other way counts as inactive or inconclusive.

SMILES	ASM inhibitor	DT40 TDP1 CPT	IL1B secr inh	TGFb inhibitor	TDP1 cell noCPT	HepG2 tox
Cc1cnc(C(=O)Nc2cccc3cccnc23)cn1	5.0%	0.0073µM*	197.7	2.82µM*	0.0092µM*	-89.2%
N[C@@H](CO)C(=O)O	.	9.0%	.	.	-12.5%	.
CN(C)CCNC(=O)CN1C(=O)CCn2nc(-c3cn(C)c4ccccc34)cc21	.	-13.3%	.	0.4%	4.4%	11.3%
CCc1cc2c(=O)n(Cc3ccco3)c(SCc3c(C)noc3C)nc2s1	-5.3%	5.8µM*	-5.0	?	2.91µM*	-41.2%
COc1ccc(NC(=O)C2(C)CCN2CC2CCCCC2)cc1OC (stereo not drawn)	.	?	-11.8	10.9%	14.6µM*	-11.3%
c1coc(CNc2ncnc3[nH]ncc23)c1	5.5%	11.2µM*!	15.3	?	?	-2.5%
CN(C)c1ccc(C(C(=O)NCC2CCCO2)N(Cc2ccco2)C(=O)c2snc(C(N)=O)c2N)cc1 (stereo not drawn)	8.8%	?	-3.2	-3.3%	?	-0.2%
CCC1CCCCN1C(=O)CSc1nnc(CNC(=O)c2c(F)cccc2Cl)o1 (stereo not drawn)	3.7%	-15.1%	-2.0	-3.4%	3.5%	-3.5%
CC1C/C(=N\Nc2ccc(S(N)(=O)=O)cc2[N+](=O)[O-])CC(C)(C)C1 (stereo not drawn)	-18.6%	?	-79.2*	?	?	-95.2%
CCOC(=O)C[C@H]1c2ccccc2S(=O)(=O)N1Cc1cc(OC)c(OC)c(OC)c1	2.8%	14.6µM*	0.0	0.6%	10.3µM*	-62.8%
COc1ccccc1-c1cc(C(=O)N/N=C/c2cccs2)c2ccccc2n1	-6.5%	?	-3.2	-5.1%	?	-29.3%
Cc1c2cnn(-c3ccccc3)c(=O)c2c(C)n1CC(=O)NCc1ccc(Cl)cc1	.	-26.0%	.	0.5%	-19.2%	-11.0%
CC1CCC(=O)N(CCOc2ccccc2)CC1 (stereo not drawn)	-2.0%	?	-0.7	17.5%	-11.4%	9.7%
COc1ccc(C(C)(O)c2nc(-c3cccc(C(=O)O)c3)cs2)cc1 (stereo not drawn)	.	13.8%	12.2	-6.3%	3.7%	1.4%
CC1=C(C(=O)Nc2ccc(C)cc2Cl)C2(CCCCC2)OC1=O	.	?	.	.	16.4µM*	-22.6%
COc1ccc2nc(SCC(=O)c3c(C)[nH]c4ccccc34)nc(C)c2c1	.	1.3%	.	-22.8%	-12.9%	-13.1%
C#CCOc1ccc(C2C3=C(COC3=O)Nc3cc4c(cc32)OCO4)cc1OC (stereo not drawn)	35.9%	0.82µM*	45.4	?	1.03µM*	1.8%
COc1ccccc1/C=C/c1nc(S(=O)(=O)c2ccccc2)c(N2CCC(C(N)=O)CC2)o1	i	?	-26.9	9.6%	?	14.8%
CCN(CC)CCN(C(=O)c1ccc2ccccc2c1)c1nc2ccc(F)cc2s1	-0.4%	-27.2%	17.2	6.3%	-3.7%	-5.3%
COC(=O)C1CCCCN1Cc1ccc2c(c1)CN(C(=O)c1ccc(F)cc1)CCO2 (stereo not drawn)	.	-3.9%[9.04 µM]	.	.	-16.1%	.
COc1ccc(C(=O)CC(SCC(NC(C)=O)C(=O)O)c2ccc(Cl)cc2)cc1OC (stereo not drawn)	-1.1%	14.6µM*	-88.1*	?	?	-52.7%
O=C1/C(=C\c2ccccc2)CCC/C1=C/c1ccccc1	-0.8%	20.6µM*	-24.5	?	18.4µM*	-0.8%
COc1cc(S(=O)(=O)NCCCn2ccnc2)ccc1Cl	1.9%	-1.8%	9.7	6.5%	10.4%	-15.0%
CCC(=O)Nc1cccc(-c2ccc(N3CCC(C)CC3)nn2)c1	7.8%	?	?	-2.9%	23.1µM*	-32.2%
Cc1cccc(C)c1NC(=O)/C(=C/c1ccco1)c1ccccc1	4.6%	18.4µM*	-15.9	30.8%	13µM*	-6.8%
SMILES	ASM inhibitor	DT40 TDP1 CPT	IL1B secr inh	TGFb inhibitor	TDP1 cell noCPT	HepG2 tox
CCc1ccc(-n2nc(CO)c(C(=O)NCc3ccccc3OC)n2)cc1	.	-0.8%	.	0.0%	-2.5%	2.0%
C/C(CS(=O)(=O)c1ccccc1)=N\O	6.5%	2.5%	4.5	13.4%	-10.0%	9.8%
Cc1ccc(-c2nnn(CC(=O)Nc3ccc(S(=O)(=O)N4CCC(C)CC4)cc3)n2)cc1	1.9%	?	0.0	?	18.4µM*	-59.3%
O=C(/C=C/c1ccco1)N(c1ccccn1)c1ccccn1	11.4%	16.7%	10.3	9.9%	1.1%	-2.6%
CCN(Cc1ccccc1)C(=O)C(CC(C)C)NS(=O)(=O)c1ccc2c(c1)CCN2C(C)=O (stereo not drawn)	.	?	.	-0.3%	?	-18.2%
CCOC(=O)N1CCC2(CC1)NC(=O)c1ccccc1N2	.	-16.9%	6.9	4.4%	?	-11.3%
CC(C)c1nc2c(s1)CCc1onc(-c3cccc([N+](=O)[O-])c3)c1-2	-8.0%	?	26.1	2.0%	23.1µM*	-0.9%
COCCn1c(=O)[nH]c(=O)c2c1nc(-c1ccc(-c3ccc(Cl)cc3[N+](=O)[O-])o1)n2Cc1ccccc1	289.1%	16.4µM*	38.7	?	23.1µM*	-8.7%
COc1ccccc1-c1nc(S(=O)(=O)c2ccccc2)c(N2CCC(C)CC2)o1	.	23.1µM*	.	?	3.66µM*	-2.4%
CC(C)OC(=O)c1c(NC(=O)COc2cccc(Br)c2)sc2c1CCCC2	.	-22.7%	.	-1.6%	-28.2%	1.2%
COc1ccc(N(C)S(=O)(=O)c2cccc(C(=O)Nc3ccc(-n4cnnn4)cc3)c2)cc1	-11.3%	18.4µM*	-4.0	11.2%	18.4µM*	-19.6%
COc1ccc(-c2nc(N)ncc2-c2ccc(OC)c(OC)c2)c(O)c1	-1.5%	?	-52.7*	-0.3%	?	-22.2%
CC1CCCC(C)N1C(=O)c1ccc(CS(=O)(=O)c2ccccc2)cc1 (stereo not drawn)	0.0%	?	24.3	6.3%	14.6µM*	18.1%
CCOC(=O)c1ccccc1NC(=O)N1CCC(CN2CCOCC2)CC1	.	-8.7%	.	19.9%	-25.6%	3.0%
COC(=O)CC1(C(=O)OC)Oc2ccccc2C(=O)N1c1ccc(F)cc1F (stereo not drawn)	4.4%	-9.1%	20.3	-2.0%	?	0.7%
CCOc1ccccc1NC(=O)Cn1nnc2sc3c(c2c1=O)CCC(C(C)(C)C)C3 (stereo not drawn)	.	14.6µM*	.	-0.4%	5.17µM*	0.8%
CC(=O)Nc1ccc(-c2cn3cc(C)ccc3n2)cc1	7.9%	8.5%	-19.0	-2.0%	4.1%	1.1%
O=S1(=O)CC(N2CCN(CCO)CC2)CN1Cc1cn(Cc2ccc(C(F)(F)F)cc2)nn1 (stereo not drawn)	.	-28.1%	13.9	.	-20.5%	.
CC(C)N1CC(C(=O)Nc2ccc(Cl)cc2Cl)CC1=O (stereo not drawn)	.	-19.5%	-11.0	-1.2%	9.4%	1.1%

Compound activity deposited in PubChem BioAssay by National Center for Advancing Translational Sciences (NCATS).
